From PubChem BioAssay (NCI) come the findings set out here.

The nature of test [1]: NCI Yeast Anticancer Drug Screen. Data for the rad50 strain (AID 155).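 Note: 0% = growth of vehicle-only cultures of the same strain.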 The note with it: S. cerevisiae rad50 strain growth inhibition, hits give high values. Put shortly: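 Growth of the mutant yeast was measured after compound exposure and referenced to vehicle-treated cultures.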
Test [2] is described as follows: NCI Yeast Anticancer Drug Screen. Data for the mec2-1 strain (AID 157). The note with it: S. cerevisiae mec2-1 strain, hits give high values. Put shortly:
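Each compound was tested on mec2-1 yeast, a strain altered in DNA damage repair or cell cycle control. Growth inhibition is reported relative to vehicle.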

Test [3] can be described thus: NCI Yeast Anticancer Drug Screen. Data for the sgs1 mgt1 strain (AID 161).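 Note: 0% = growth of cultures given vehicle only.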 The settings on record: S. cerevisiae sgs1 mgt1 strain, hits give high values. In a few lines:
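Inhibition of yeast growth, normalised to vehicle-treated controls, is reported for a strain bearing genetic alterations in DNA damage repair.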

A short description of test [4]: NCI Yeast Anticancer Drug Screen. Data for the cln2 rad14 strain (AID 165).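 Note: 0% = growth equal to vehicle treated cultures.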 The settings on record: S. cerevisiae cln2 rad14 strain, hits give high values. In a few lines: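 Test compounds were added to cln2 rad14 yeast cultures; inhibition of growth was then determined by comparison with vehicle treatment.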
The nature of test [5]: NCI Yeast Anticancer Drug Screen. Data for the bub3 strain (AID 167). The note with it: S. cerevisiae bub3 mutant strain, hits give high values. In a few lines:
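Whole-cell yeast assay. The mutant strain was incubated with compounds, and growth inhibition was determined by comparison with vehicle-treated cells.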

A short description of test [6]: NCI Yeast Anticancer Drug Screen. Data for the mlh1 rad18 strain (AID 175). The note with it: S. cerevisiae mlh1 rad18 strain growth inhibition, hits give high values. Put shortly:
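Inhibition values reflect reduced growth of mutant yeast versus vehicle-treated controls following compound exposure; the mutations affect DNA damage repair.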

Where [7] appears, read: at 5.0 µM (retest, dose inferred, filed as 0.5).
Where [8] appears, read: at 50.0 µM (retest, dose inferred, filed as 5.0).

Molecules are shown by their SMILES. This is part of a sample that, as a whole, favours compounds with a hit. Of some 79,000 tested, about 15% had one in any assay. Unmarked numbers belong to inactive results. The source made the active and inactive calls. Cut-off read from the data, not from the text of the source: active = growth inhibition above about 70%; inactive = the rest.

For `CC(=O)c1c2c(cc3c1CC1(C3)Cc3ccc4c(c3C1=O)CCC4)CCC2` (configuration not stated), the growth inhibition in test [1] (setting [7]) is 3%; in test [1] (setting [8]), 1%; in test [1] (at 50.0 µM), -0.85%; in test [2] (setting [7]), 7%; in test [2] (setting [8]) it was 5%; in test [2] (at 50.0 µM), 17.2%. Moreover, the growth inhibition is 18% in test [3] (setting [7]); 7% in test [3] (setting [8]); 5.75% in test [3] (at 50.0 µM); 15% in test [4] (setting [7]); 16% in test [4] (setting [8]); 6.8% in test [4] (at 50.0 µM). For the same compound, the growth inhibition in test [5] (setting [7]) is 12%; in test [5] (setting [8]), 39%; in test [5] (at 50.0 µM), 55.2%; in test [6] (setting [7]) it was 7%; in test [6] (setting [8]), 6%; in test [6] (at 50.0 µM), 36.4%.

Regarding `CN(C)CC1CCC/C(=C\c2ccc(Cl)cc2)C1=O` (configuration not stated), the growth inhibition is -15% in test [1] (setting [7]); 99% (active) in test [1] (setting [8]); 80.5% (active) in test [1] (at 50.0 µM); -25% in test [2] (setting [7]); 99% (active) in test [2] (setting [8]); 86.8% (active) in test [2] (at 50.0 µM). Moreover, the growth inhibition in test [3] (setting [7]) was -28%; in test [3] (setting [8]), 99% (active); in test [3] (at 50.0 µM), 92.5% (active); in test [4] (setting [7]) it was -25%; in test [4] (setting [8]), 99% (active); in test [4] (at 50.0 µM), 87% (active). Also, the growth inhibition in test [5] (setting [7]) is -38%; in test [5] (setting [8]), 99% (active); in test [5] (at 50.0 µM), 91.4% (active); in test [6] (setting [7]) it was -14%; in test [6] (setting [8]) it was 99% (active); in test [6] (at 50.0 µM), 91.3% (active).

`Cc1nc(N2N=C(c3ccc(Cl)cc3)CCC2=O)sc1[N+](=O)[O-]`: the growth inhibition in test [1] (setting [7]) was 10%; in test [1] (setting [8]), 85% (active); in test [1] (at 50.0 µM), 85% (active); in test [2] (setting [7]), 13%; in test [2] (setting [8]), 65%; in test [2] (at 50.0 µM) it was 86.5% (active). The growth inhibition is -1% in test [3] (setting [7]); 71% (active) in test [3] (setting [8]); 83.7% (active) in test [3] (at 50.0 µM); 12% in test [4] (setting [7]); 46% in test [4] (setting [8]); 82% (active) in test [4] (at 50.0 µM). In addition, the growth inhibition was 10% in test [5] (setting [7]); 88% (active) in test [5] (setting [8]); 84% (active) in test [5] (at 50.0 µM); -12% in test [6] (setting [7]); 92% (active) in test [6] (setting [8]); 65.2% in test [6] (at 50.0 µM).

As to `CN(C)C(=O)SC1=C(c2c(Cl)cccc2Cl)C(=O)c2ccccc21`, the growth inhibition in test [1] (setting [7]) was 41%; in test [1] (setting [8]), 74% (active); in test [1] (at 50.0 µM), 66.3%; in test [2] (setting [7]) it was 32%; in test [2] (setting [8]), 69%; in test [2] (at 50.0 µM), 74.5% (active). Moreover, the growth inhibition is 53% in test [3] (setting [7]); 80% (active) in test [3] (setting [8]); 89.7% (active) in test [3] (at 50.0 µM); 33% in test [4] (setting [7]); 61% in test [4] (setting [8]); 87.8% (active) in test [4] (at 50.0 µM). The growth inhibition in test [5] (setting [7]) was 32%; in test [5] (setting [8]), 71% (active); in test [5] (at 50.0 µM), 85.9% (active); in test [6] (setting [7]) it was 82% (active); in test [6] (setting [8]) it was 93% (active); in test [6] (at 50.0 µM), 82.8% (active).

Consider `CC(C)=Cc1cc2c(cc1O)CCC1C2CC[C@@]2(C)C1CC[C@@H]2O` (some centres not stated), for which the growth inhibition in test [1] (setting [7]) was 14%; in test [1] (setting [8]), 16%; in test [1] (at 50.0 µM), 41.2%; in test [2] (setting [7]), -5%; in test [2] (setting [8]) it was 24%; in test [2] (at 50.0 µM) it was 60.1%. The growth inhibition is -14% in test [3] (setting [7]); 8% in test [3] (setting [8]); 71% (active) in test [3] (at 50.0 µM); 7% in test [4] (setting [7]); 29% in test [4] (setting [8]); 78.6% (active) in test [4] (at 50.0 µM). Further, the growth inhibition in test [5] (setting [7]) is -29%; in test [5] (setting [8]), 22%; in test [5] (at 50.0 µM), 45.8%; in test [6] (setting [7]), -1%; in test [6] (setting [8]) it was 23%; in test [6] (at 50.0 µM), 54.2%.

Turning to `CCOC(=O)/C=C/c1ccc([N+](=O)[O-])o1`, the growth inhibition was 18% in test [1] (setting [7]); 91% (active) in test [1] (setting [8]); 73.2% (active) in test [1] (at 50.0 µM); 3% in test [2] (setting [7]); 72% (active) in test [2] (setting [8]); 31.4% in test [2] (at 50.0 µM). The growth inhibition is 21% in test [3] (setting [7]); 93% (active) in test [3] (setting [8]); 91.5% (active) in test [3] (at 50.0 µM); 4% in test [4] (setting [7]); 58% in test [4] (setting [8]); 34.5% in test [4] (at 50.0 µM). In addition, the growth inhibition in test [5] (setting [7]) was 11%; in test [5] (setting [8]) it was 82% (active); in test [5] (at 50.0 µM), 27.1%; in test [6] (setting [7]), 28%; in test [6] (setting [8]), 93% (active); in test [6] (at 50.0 µM), 85.5% (active).

On to `Cc1ccc([PH+](CC[PH+](c2ccccc2)c2ccccc2)c2ccc(C)cc2)cc1.Cc1ccc([PH+](CC[PH+](c2ccccc2)c2ccccc2)c2ccc(C)cc2)cc1.[Pt]`, for which the growth inhibition in test [1] (setting [7]) was 40%; in test [1] (setting [8]), 88% (active); in test [1] (at 50.0 µM) it was 88.8% (active); in test [2] (setting [7]) it was 26%; in test [2] (setting [8]) it was 91% (active); in test [2] (at 50.0 µM) it was 90.7% (active). Also, the growth inhibition in test [3] (setting [7]) is 33%; in test [3] (setting [8]), 95% (active); in test [3] (at 50.0 µM), 91.3% (active); in test [4] (setting [7]), 34%; in test [4] (setting [8]), 93% (active); in test [4] (at 50.0 µM), 89.8% (active). Further, the growth inhibition is 29% in test [5] (setting [7]); 94% (active) in test [5] (setting [8]); 90.7% (active) in test [5] (at 50.0 µM); 39% in test [6] (setting [7]); 93% (active) in test [6] (setting [8]); 88.5% (active) in test [6] (at 50.0 µM).

Regarding `Cc1c(Cl)cccc1N=NC(=O)NNc1cccc(Cl)c1C`, the growth inhibition in test [1] (setting [7]) was 1%; in test [1] (setting [8]), 96% (active); in test [1] (at 50.0 µM) it was 85.4% (active); in test [2] (setting [7]), 29%; in test [2] (setting [8]), 96% (active); in test [2] (at 50.0 µM), 82.1% (active). Moreover, the growth inhibition in test [3] (setting [7]) is -1%; in test [3] (setting [8]) it was 97% (active); in test [3] (at 50.0 µM) it was 74.5% (active); in test [4] (setting [7]), 29%; in test [4] (setting [8]), 97% (active); in test [4] (at 50.0 µM), 80.5% (active). In addition, the growth inhibition in test [5] (setting [7]) was -12%; in test [5] (setting [8]), 97% (active); in test [5] (at 50.0 µM), 83.3% (active); in test [6] (setting [7]) it was 1%; in test [6] (setting [8]), 98% (active); in test [6] (at 50.0 µM), 81.5% (active).

For the compound `CCOC(=O)NCCCc1ccc2oc3ccccc3c2c1`, the growth inhibition is -1% in test [1] (setting [7]); 97% (active) in test [1] (setting [8]); 81.6% (active) in test [1] (at 50.0 µM); -3% in test [2] (setting [7]); 98% (active) in test [2] (setting [8]); 19.6% in test [2] (at 50.0 µM). Moreover, the growth inhibition in test [3] (setting [7]) was -3%; in test [3] (setting [8]), 97% (active); in test [3] (at 50.0 µM), 90.8% (active); in test [4] (setting [7]), 1%; in test [4] (setting [8]), 95% (active); in test [4] (at 50.0 µM), -12.7%. For the same compound, the growth inhibition in test [5] (setting [7]) is 9%; in test [5] (setting [8]), 98% (active); in test [5] (at 50.0 µM), 19.8%; in test [6] (setting [7]), -1%; in test [6] (setting [8]) it was 97% (active); in test [6] (at 50.0 µM), 57.9%.
